Rows were chosen to be rich in hits. Some 9.2% of all compounds tested hit in one or more screens of this group.
NPC1 promoter act: qHTS Assay for NPC1 Promoter Activators; 320,000 compounds, 2.4% hits; Huh7 NPC1 promoter luciferase reporter, 24 h; Potency, µM (series often up to 9.22 µM), hits mostly activators; also: nearly all actives have a fitted effect of over 60% in size
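Cells: Huh7 expressing luciferase under the NPC1 promoter, 1500/well. Seeded 2 h, compound added, incubated 24 h at 37 °C. Luciferase reagent, 10 min ambient, then luminescence.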
SMN2 splice enh: qHTS Assay for Enhancers of SMN2 Splice Variant Expression; HEK293 SMN2-luciferase splicing reporter, luminescence, 30-36 h; Potency, µM (top dose mostly 46.1 µM), usual class: activators; 210,000 compounds, 2.8% hits; also: nearly all actives have a fitted effect of over 55% in size
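HEK293 cells carry an SMN2 […]–luciferase reporter in which exon 7 inclusion puts luciferase in frame. Cells were plated 10-12 h before compound addition, then incubated 30-36 h at 37C. ONE-Glo luminescence was read; sodium butyrate at 4.5 mM final served as control.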
ELG1 genotox: qHTS screen for small molecules that induce genotoxicity in human embryonic kidney (HEK293T) cells expressing luciferase-tagged ELG1; HEK293T ELG1-luciferase reporter, luminescence, 16 h; Potency, µM (highest dose often 46 µM), usual class: activators; 330,000 compounds, 1.3% hits; also: nearly all actives have a fitted effect of over 60% in size
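HEK293T cells expressing luciferase-tagged ELG1 were treated with compound or DMSO for 16 hr at 37°C. Luciferase activity was then read after 30 min with ONE-Glo at room temperature; rising signal flags genetic stress.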
ELG1 repair inh: qHTS screen for small molecules that inhibit ELG1-dependent DNA repair in human embryonic kidney (HEK293T) cells expressing luciferase-tagged ELG1; AID 504467, 2011; Potency, µM (titrated, usually from 46.1 µM), most hits filed as inhibitors; HEK293T ELG1-luciferase reporter, luminescence, 16 h; DNA damage induced by 5-fluorouridine; 330,000 compounds, 2.3% hits; also: nearly all actives have a fitted effect of over 55% in size
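Reporter activity after DNA damage by 5-fluorouridine is monitored. Compound-treated cells incubate 16 hr at 37 °C, then ONE-Glo is added for 30 min before luminescence reading.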
Rab9 promoter act: qHTS Assay for Rab9 Promoter Activators; Huh7 Rab9 promoter-luciferase reporter, luminescence, 24 h; Potency, µM (top dose mostly 9.22 µM), actives largely listed as activators; 320,000 compounds, 2.8% hits; AID 485297, 2010; also: nearly all actives have a fitted effect of over 60% in size
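Huh7 cells stably carrying a Rab9 promoter-luciferase reporter, 1500 cells per well in OP-MEM I with 10% FBS, treated with compound 24 hours at 37C. Luciferase activity read by luminescence after 10 minutes with Amplite reagent.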
FLuc counter: qHTS profiling assay for firefly luciferase inhibitor/activator using purifed enzyme and Km concentrations of substrates (counterscreen for miR-21 project); Luciferin 4-monooxygenase (Photinus pyralis), P08659; 360,000 compounds, 6.9% hits; Potency, µM (series often up to 57.5 µM), most hits filed as inhibitors; purified FLuc, Km substrates, luminescence inhibition; also: nearly all actives have a fitted effect of over 55% in size
Target sequence (P08659 whole entry, looked up): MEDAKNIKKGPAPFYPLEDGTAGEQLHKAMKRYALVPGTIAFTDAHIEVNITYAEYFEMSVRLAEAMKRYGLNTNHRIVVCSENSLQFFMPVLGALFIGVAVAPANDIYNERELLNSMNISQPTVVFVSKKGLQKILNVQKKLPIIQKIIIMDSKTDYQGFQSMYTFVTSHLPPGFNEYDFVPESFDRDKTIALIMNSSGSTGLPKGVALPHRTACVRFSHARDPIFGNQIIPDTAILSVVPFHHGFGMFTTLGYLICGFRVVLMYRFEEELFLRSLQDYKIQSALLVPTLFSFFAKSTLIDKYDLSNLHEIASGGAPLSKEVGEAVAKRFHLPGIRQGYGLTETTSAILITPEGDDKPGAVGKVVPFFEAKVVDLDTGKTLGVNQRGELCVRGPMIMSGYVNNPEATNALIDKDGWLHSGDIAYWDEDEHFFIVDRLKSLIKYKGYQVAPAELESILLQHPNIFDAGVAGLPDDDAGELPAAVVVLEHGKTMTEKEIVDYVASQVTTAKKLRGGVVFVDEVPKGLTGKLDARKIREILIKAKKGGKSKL
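Biochemical qHTS of compounds, final roughly 60 µM downward over six points, against 10 nM purified firefly luciferase using Km concentrations of substrates (10 uM D-luciferin, 10 uM ATP) in Tris acetate pH 7.5 buffer; luminescence output.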
Of the large screens only hits and unclear results are named; the others gave an inactive call. Calls follow the shape of the dose curve; as a rule, active = well fitted curve in the direction sought with a large enough effect; inconclusive = small, poorly fitted or top-dose-only effect, or another doubt; inactive = no such curve, though single readings can be large; an effect the other way counts as inactive or inconclusive.

Cc1cc(NC(=O)CSc2nc3c(cc2C#N)CCCC3)no1	NPC1 promoter act 2.51µM, SMN2 splice enh 3.98µM, ELG1 genotox inconclusive, ELG1 repair inh inconclusive, Rab9 promoter act 1.58µM, FLuc counter inconclusive
CCCCC1(C)NC(=O)N(CC(=O)Nc2ccc(Cl)cc2C)C1=O (stereo not drawn)	none (no result: NPC1 promoter act, SMN2 splice enh, Rab9 promoter act, FLuc counter)
Nn1c(SCc2ccc(F)cc2)nnc1-c1ccccn1	ELG1 repair inh inconclusive, FLuc counter inconclusive (no result: SMN2 splice enh)
O=C1C(C2=NC(C(=O)O)C3C(=O)N(c4ccc(Cl)cc4)C(=O)C23)=C(O)c2ccccc21 (stereo not drawn)	FLuc counter 6.75µM
COc1cc(-c2nc(-c3ccc(C)nc3OC)no2)cc(OC)c1OC	none
Cc1ccc(NC(=O)c2cc(=O)c3ccccc3o2)cc1S(=O)(=O)N1CCCCC1	ELG1 repair inh 16µM
CCc1ccccc1-n1c(C)nc2cc(C(=O)NCCc3ccc(Cl)cc3)ccc21	none (no result: NPC1 promoter act, SMN2 splice enh, ELG1 genotox, ELG1 repair inh, Rab9 promoter act)
Cc1ccc(N2C(=O)N(c3ccc(C)cc3)C3CS(=O)(=O)CC32)cc1 (stereo not drawn)	Rab9 promoter act inconclusive
CCn1cc(C(=O)OCC(=O)NCc2ccccc2Cl)c(=O)c2ccc(C)nc21	ELG1 repair inh inconclusive
CCCCCCCCCCC/C=C\C(C)(C)/C=C\CCCC(=O)O	none (no result: ELG1 genotox, ELG1 repair inh, FLuc counter)
COC(=O)c1ccc(NC(=O)Cc2coc3cc(C)ccc23)cc1	SMN2 splice enh inconclusive (no result: NPC1 promoter act, ELG1 genotox, ELG1 repair inh, Rab9 promoter act)
O=C(NNC(=O)c1ccccc1O)c1ccco1	NPC1 promoter act inconclusive, SMN2 splice enh inconclusive, ELG1 genotox inconclusive, ELG1 repair inh inconclusive, Rab9 promoter act inconclusive, FLuc counter 19µM
COC(=O)c1ccccc1NC(=O)C1CCCN(c2nnc(C)c3c(C)n(-c4ccccc4)nc23)C1 (stereo not drawn)	none (no result: NPC1 promoter act, SMN2 splice enh, ELG1 genotox, ELG1 repair inh, Rab9 promoter act)
CCc1noc(C)c1C(=O)NCCc1ccc(F)cc1	none (no result: SMN2 splice enh)
CCOc1ncccc1C(=O)Nc1cc(S(=O)(=O)N(CC)CC)ccc1N1CCOCC1	ELG1 repair inh 5.2µM (no result: NPC1 promoter act, SMN2 splice enh, Rab9 promoter act, FLuc counter)
COc1ccc(/C=C/C(=O)Nc2cccc(S(=O)(=O)NC3=NCCCCC3)c2)c(OC)c1	ELG1 repair inh inconclusive, FLuc counter 6µM (no result: SMN2 splice enh)
CC(=O)Oc1ccc(-c2ccc(C(=O)NCCc3ccc(S(N)(=O)=O)cc3)cc2)cc1	none (no result: SMN2 splice enh)
O=C(O)CSc1nnc(NC(=O)c2ccc3c(c2)OCO3)s1	FLuc counter 1.9µM
CC(C)(C)c1ccc(/C=C/C(=O)Nc2ccc3c(c2)OCCO3)cc1	none (no result: ELG1 genotox, ELG1 repair inh, FLuc counter)
CCOc1ccc(CCNC(=O)COC(=O)c2cccc(N(C)C)c2)cc1OCC	NPC1 promoter act 4µM, ELG1 genotox 1.8µM, ELG1 repair inh inconclusive, Rab9 promoter act 1.6µM (no result: SMN2 splice enh)
Cc1ccc(C(=O)/C=C/c2cn(CN3CCN(C)CC3)c3ccccc23)cc1	NPC1 promoter act inconclusive, ELG1 genotox 15µM, ELG1 repair inh inconclusive, Rab9 promoter act inconclusive, FLuc counter 4.8µM
C=CCN1C(=O)/C(=C/c2ccc(O)c(OC)c2)S/C1=N/c1nccs1	ELG1 repair inh 23µM
CN(Cc1nc(Cc2ccccc2F)no1)[C@@H]1CS(=O)(=O)C[C@H]1O	none (no result: SMN2 splice enh)
O=C(/C=C/c1ccco1)Nc1ccc2c(c1)OCO2	NPC1 promoter act 1.78µM, SMN2 splice enh 10µM, ELG1 genotox inconclusive, ELG1 repair inh inconclusive, Rab9 promoter act 0.794µM, FLuc counter 6.01µM
N#Cc1ccc(CN2CCN(C(=O)CN3C(=O)NC4(CCCC4)C3=O)CC2)cc1	none (no result: SMN2 splice enh)
COc1cc(Nc2ncc3c(n2)CCN(Cc2cccc(C)c2)C3)cc(OC)c1	none (no result: NPC1 promoter act, SMN2 splice enh, ELG1 genotox, ELG1 repair inh, Rab9 promoter act)
O=C(NNC1=NCCCCC1)Nc1ccc(Cl)cc1	Rab9 promoter act inconclusive, FLuc counter inconclusive (no result: SMN2 splice enh)
Cc1cc(O)c(C(=O)Nc2cccc(Cl)c2)c(=O)n1C	NPC1 promoter act 2.2µM, ELG1 genotox 10µM, ELG1 repair inh inconclusive, Rab9 promoter act 2.5µM, FLuc counter 3.4µM (no result: SMN2 splice enh)

Screening data from PubChem BioAssay.
